Assay results reported in ChEMBL document CHEMBL1961873, “Compounds: GSK PKIS; Assays: Nanosyn kinase panel” (2012).

Columns and labels:
[1] = molecular target: Death-associated protein kinase 1 (Homo sapiens) (UniProt P53355); details: at 1 µM;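 also: each value is a mean inhibition figure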
[2] = molecular target: T1, Serine/threonine-protein kinase DCLK2 (Homo sapiens) (UniProt Q8N568); details: at 0.1 µM
T1 sequence (whole entry): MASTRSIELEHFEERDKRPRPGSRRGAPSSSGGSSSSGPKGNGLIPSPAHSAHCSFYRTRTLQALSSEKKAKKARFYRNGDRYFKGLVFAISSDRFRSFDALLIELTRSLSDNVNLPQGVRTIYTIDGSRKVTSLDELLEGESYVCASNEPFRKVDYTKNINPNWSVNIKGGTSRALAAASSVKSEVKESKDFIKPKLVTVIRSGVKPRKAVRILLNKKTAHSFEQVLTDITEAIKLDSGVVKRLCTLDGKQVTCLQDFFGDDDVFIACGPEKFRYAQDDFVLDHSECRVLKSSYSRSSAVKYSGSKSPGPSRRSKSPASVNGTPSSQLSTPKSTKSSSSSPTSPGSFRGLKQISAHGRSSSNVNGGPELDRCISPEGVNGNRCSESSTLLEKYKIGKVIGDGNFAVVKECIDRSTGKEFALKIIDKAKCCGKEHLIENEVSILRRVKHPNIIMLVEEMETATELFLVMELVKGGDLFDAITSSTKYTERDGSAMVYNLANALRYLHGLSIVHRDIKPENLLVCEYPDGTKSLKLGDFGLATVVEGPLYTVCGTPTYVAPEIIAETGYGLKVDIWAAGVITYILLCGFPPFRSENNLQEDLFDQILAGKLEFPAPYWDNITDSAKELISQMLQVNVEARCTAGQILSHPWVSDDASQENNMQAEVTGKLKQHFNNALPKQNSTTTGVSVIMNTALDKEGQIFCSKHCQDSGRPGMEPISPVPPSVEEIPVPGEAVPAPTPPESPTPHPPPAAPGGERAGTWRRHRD

[3] = molecular target: T1, Serine/threonine-protein kinase DCLK2 (Homo sapiens); details: at 1 µM
[4] = molecular target: MAP kinase-activated protein kinase 2 (Homo sapiens) (UniProt P49137); details: at 0.1 µM
Sequence of MAP kinase-activated protein kinase 2 (Homo sapiens) (P49137 whole entry, looked up): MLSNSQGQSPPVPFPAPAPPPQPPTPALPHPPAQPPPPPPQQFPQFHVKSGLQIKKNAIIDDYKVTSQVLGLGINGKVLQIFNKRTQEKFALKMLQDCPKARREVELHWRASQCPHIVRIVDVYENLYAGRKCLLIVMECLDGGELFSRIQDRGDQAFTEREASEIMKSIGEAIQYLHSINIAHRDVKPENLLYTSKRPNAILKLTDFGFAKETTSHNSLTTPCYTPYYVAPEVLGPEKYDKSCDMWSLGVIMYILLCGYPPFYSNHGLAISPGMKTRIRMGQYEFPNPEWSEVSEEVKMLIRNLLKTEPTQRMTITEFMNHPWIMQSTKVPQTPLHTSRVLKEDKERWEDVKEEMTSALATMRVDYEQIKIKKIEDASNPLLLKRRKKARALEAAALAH

[5] = molecular target: MAP kinase-activated protein kinase 2 (Homo sapiens) (UniProt P49137); details: at 1 µM
[6] = molecular target: MAP kinase-activated protein kinase 3 (Homo sapiens) (UniProt Q16644); details: at 0.1 µM
Sequence of MAP kinase-activated protein kinase 3 (Homo sapiens) (Q16644 whole entry, looked up): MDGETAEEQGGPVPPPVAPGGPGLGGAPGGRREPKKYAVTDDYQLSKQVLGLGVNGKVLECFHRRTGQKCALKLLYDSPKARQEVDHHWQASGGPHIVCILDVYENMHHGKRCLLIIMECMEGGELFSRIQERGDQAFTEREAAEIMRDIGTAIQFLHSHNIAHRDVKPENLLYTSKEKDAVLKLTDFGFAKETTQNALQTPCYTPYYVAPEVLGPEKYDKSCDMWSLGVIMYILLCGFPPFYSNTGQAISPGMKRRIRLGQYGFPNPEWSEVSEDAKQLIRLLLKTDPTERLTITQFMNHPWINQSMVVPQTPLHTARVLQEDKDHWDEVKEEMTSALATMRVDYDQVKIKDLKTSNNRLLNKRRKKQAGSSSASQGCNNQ

[7] = molecular target: MAP kinase-activated protein kinase 3 (Homo sapiens) (UniProt Q16644); details: at 1 µM
[8] = molecular target: Serine/threonine-protein kinase MARK1 (Homo sapiens) (UniProt Q9P0L2); details: at 0.1 µM
[9] = molecular target: Serine/threonine-protein kinase MARK1 (Homo sapiens) (UniProt Q9P0L2); details: at 1 µM
[10] = molecular target: MAP/microtubule affinity-regulating kinase 3 (Homo sapiens) (UniProt P27448); details: at 0.1 µM
Sequence of MAP/microtubule affinity-regulating kinase 3 (Homo sapiens) (P27448 whole entry, looked up): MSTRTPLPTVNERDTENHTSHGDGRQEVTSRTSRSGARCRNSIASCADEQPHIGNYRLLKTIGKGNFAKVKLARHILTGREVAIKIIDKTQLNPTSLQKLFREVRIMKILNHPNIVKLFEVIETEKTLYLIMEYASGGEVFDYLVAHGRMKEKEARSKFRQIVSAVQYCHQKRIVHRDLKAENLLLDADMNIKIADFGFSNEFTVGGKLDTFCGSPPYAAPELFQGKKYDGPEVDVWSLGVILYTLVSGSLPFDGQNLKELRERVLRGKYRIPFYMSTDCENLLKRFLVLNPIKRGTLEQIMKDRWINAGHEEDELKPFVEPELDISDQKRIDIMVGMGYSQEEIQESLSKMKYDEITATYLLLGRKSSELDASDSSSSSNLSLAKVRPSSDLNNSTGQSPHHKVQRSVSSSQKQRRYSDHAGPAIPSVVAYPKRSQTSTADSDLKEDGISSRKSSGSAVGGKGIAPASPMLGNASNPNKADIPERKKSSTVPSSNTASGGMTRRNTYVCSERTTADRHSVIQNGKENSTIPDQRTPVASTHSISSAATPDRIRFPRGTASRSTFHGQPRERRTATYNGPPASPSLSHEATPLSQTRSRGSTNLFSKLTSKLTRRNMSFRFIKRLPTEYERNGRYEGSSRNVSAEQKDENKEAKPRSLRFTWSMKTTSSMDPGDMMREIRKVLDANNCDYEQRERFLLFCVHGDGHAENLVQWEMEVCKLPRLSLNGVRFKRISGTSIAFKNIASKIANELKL

[11] = molecular target: MAP/microtubule affinity-regulating kinase 3 (Homo sapiens) (UniProt P27448); details: at 1 µM
[12] = molecular target: T2, MAP/microtubule affinity-regulating kinase 4 (Homo sapiens) (UniProt Q96L34); details: at 0.1 µM
T2 sequence (whole entry): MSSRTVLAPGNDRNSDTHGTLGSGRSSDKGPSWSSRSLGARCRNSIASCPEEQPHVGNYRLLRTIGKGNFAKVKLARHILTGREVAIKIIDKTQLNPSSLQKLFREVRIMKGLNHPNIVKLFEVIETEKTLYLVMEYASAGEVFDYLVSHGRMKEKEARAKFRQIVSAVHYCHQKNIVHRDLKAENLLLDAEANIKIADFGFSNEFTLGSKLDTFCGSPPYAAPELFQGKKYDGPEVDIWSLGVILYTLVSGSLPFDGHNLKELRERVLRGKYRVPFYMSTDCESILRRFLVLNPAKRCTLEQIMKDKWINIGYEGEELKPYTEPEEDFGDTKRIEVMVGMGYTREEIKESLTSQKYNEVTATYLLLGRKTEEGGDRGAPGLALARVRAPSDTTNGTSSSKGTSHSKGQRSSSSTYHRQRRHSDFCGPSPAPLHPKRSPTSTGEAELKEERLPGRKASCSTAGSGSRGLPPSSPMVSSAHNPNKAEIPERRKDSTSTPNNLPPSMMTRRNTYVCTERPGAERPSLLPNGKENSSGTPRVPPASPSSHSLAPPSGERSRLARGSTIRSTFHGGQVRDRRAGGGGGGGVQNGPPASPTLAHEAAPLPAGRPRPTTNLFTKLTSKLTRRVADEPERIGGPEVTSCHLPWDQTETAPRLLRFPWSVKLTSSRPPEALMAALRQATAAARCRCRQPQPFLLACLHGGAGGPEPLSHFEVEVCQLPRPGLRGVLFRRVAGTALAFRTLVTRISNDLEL

[13] = molecular target: T2, MAP/microtubule affinity-regulating kinase 4 (Homo sapiens); details: at 1 µM
[14] = molecular target: Maternal embryonic leucine zipper kinase (Homo sapiens) (UniProt Q14680); details: at 0.1 µM
Sequence of Maternal embryonic leucine zipper kinase (Homo sapiens) (Q14680 whole entry, looked up): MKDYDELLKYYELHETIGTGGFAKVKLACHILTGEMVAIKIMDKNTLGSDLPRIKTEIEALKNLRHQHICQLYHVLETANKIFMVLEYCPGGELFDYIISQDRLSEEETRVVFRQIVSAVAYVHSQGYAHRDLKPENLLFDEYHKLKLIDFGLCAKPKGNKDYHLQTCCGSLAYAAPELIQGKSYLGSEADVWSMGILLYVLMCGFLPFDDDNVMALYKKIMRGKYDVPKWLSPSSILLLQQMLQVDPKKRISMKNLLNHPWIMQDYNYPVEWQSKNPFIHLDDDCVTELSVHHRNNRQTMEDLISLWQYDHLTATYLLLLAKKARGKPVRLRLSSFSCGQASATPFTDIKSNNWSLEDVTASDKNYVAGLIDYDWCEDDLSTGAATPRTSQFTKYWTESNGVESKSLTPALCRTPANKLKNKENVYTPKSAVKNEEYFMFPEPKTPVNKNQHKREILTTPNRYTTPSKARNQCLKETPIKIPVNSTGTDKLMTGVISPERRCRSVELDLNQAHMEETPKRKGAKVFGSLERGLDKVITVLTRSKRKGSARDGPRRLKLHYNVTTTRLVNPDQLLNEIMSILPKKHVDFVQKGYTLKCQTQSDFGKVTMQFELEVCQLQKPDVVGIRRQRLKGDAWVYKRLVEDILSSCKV

[15] = molecular target: Maternal embryonic leucine zipper kinase (Homo sapiens) (UniProt Q14680); details: at 1 µM
[16] = molecular target: MAP kinase-interacting serine/threonine-protein kinase 1 (Homo sapiens) (UniProt Q9BUB5); details: at 0.1 µM
[17] = molecular target: MAP kinase-interacting serine/threonine-protein kinase 1 (Homo sapiens) (UniProt Q9BUB5); details: at 1 µM
[18] = molecular target: MAP kinase-interacting serine/threonine-protein kinase 2 (Homo sapiens) (UniProt Q9HBH9); details: at 0.1 µM
Sequence of MAP kinase-interacting serine/threonine-protein kinase 2 (Homo sapiens) (Q9HBH9 whole entry, looked up): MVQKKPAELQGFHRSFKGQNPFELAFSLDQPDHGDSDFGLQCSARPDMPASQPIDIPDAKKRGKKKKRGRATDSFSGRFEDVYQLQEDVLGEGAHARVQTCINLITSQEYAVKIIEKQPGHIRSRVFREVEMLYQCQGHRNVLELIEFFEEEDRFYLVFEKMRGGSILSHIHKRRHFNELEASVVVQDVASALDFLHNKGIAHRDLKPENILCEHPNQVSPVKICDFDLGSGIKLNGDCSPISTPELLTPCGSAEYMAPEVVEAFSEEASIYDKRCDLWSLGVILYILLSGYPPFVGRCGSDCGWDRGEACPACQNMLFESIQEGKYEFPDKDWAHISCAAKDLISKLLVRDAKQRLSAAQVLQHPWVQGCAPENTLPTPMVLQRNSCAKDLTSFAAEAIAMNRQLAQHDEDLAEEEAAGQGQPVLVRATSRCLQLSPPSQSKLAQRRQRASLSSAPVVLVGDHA

[19] = molecular target: MAP kinase-interacting serine/threonine-protein kinase 2 (Homo sapiens) (UniProt Q9HBH9); details: at 1 µM
[20] = molecular target: Serine/threonine-protein kinase MARK2 (Homo sapiens) (UniProt Q7KZI7); details: at 0.1 µM;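 also: mean percent inhibition of PAR-1Balpha kinase activity, reported from the GSK PKIS screen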
Sequence of Serine/threonine-protein kinase MARK2 (Homo sapiens) (Q7KZI7 whole entry): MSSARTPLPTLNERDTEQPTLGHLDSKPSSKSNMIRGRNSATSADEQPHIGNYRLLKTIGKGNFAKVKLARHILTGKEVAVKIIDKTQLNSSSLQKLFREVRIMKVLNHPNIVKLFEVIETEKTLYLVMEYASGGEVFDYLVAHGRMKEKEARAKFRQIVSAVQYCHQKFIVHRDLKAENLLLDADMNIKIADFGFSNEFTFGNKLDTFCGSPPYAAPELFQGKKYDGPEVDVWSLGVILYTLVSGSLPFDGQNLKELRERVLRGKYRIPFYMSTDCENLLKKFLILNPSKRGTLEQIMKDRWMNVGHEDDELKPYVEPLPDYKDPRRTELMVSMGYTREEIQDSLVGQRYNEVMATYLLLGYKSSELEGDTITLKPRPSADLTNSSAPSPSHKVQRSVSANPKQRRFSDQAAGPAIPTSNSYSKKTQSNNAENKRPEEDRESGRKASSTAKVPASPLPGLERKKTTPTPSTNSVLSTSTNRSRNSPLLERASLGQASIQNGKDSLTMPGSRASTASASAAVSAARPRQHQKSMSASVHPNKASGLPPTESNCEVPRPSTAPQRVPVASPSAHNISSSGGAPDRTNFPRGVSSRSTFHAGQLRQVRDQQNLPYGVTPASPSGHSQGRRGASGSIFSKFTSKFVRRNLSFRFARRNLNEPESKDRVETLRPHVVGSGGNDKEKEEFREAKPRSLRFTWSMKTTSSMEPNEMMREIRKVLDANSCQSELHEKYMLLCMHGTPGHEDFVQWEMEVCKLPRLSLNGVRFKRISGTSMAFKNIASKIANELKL

Sequence of Death-associated protein kinase 1 (Homo sapiens) (P53355 whole entry, looked up): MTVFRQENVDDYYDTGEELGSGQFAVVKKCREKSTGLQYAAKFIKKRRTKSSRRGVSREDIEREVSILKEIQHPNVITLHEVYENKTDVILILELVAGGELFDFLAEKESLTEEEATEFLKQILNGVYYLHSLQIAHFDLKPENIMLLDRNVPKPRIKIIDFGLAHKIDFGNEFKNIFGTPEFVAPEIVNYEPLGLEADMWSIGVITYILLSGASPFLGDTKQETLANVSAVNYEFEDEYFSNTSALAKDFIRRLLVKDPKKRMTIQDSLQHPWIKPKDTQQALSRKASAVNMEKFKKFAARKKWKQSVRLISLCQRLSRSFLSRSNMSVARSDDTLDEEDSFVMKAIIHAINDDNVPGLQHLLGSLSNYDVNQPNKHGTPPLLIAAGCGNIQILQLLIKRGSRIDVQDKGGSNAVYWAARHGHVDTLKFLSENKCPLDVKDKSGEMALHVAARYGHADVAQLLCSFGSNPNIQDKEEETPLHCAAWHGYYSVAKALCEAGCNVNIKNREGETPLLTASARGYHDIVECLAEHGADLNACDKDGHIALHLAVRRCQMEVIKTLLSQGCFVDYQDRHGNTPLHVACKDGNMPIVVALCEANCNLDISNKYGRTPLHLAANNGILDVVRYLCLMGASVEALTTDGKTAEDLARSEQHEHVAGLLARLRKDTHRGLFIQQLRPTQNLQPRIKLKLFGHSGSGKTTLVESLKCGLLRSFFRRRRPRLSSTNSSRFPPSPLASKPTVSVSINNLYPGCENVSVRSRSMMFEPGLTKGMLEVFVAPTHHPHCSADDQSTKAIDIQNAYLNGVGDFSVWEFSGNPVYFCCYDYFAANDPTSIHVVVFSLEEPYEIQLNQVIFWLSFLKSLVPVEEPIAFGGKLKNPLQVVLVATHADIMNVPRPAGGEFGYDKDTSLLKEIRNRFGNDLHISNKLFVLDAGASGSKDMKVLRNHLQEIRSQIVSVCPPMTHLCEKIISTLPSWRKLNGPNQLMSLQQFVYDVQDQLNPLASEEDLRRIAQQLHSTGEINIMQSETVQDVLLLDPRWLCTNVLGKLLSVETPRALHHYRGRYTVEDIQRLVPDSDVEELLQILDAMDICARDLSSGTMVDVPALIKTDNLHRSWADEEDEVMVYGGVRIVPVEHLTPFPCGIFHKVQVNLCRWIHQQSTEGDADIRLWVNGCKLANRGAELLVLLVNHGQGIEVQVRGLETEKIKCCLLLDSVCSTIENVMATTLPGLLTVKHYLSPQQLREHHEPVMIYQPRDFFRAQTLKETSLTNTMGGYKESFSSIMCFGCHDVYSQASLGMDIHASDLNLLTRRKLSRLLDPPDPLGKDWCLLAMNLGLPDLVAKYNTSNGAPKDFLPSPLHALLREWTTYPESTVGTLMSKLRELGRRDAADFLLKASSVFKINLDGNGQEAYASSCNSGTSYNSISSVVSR

Compound	inhibition [1] [%]	inhibition [2] [%]	inhibition [3] [%]	inhibition [4] [%]	inhibition [5] [%]	inhibition [6] [%]	inhibition [7] [%]	inhibition [8] [%]	inhibition [9] [%]	inhibition [10] [%]	inhibition [11] [%]	inhibition [12] [%]	inhibition [13] [%]	inhibition [14] [%]	inhibition [15] [%]	inhibition [16] [%]	inhibition [17] [%]	inhibition [18] [%]	inhibition [19] [%]	inhibition [20] [%]
CCCN1CCC=C(c2ccc(Nc3nc(Nc4ccccc4C(N)=O)c4cc[nH]c4n3)c(C)c2)C1	6.22	-0.54	3.15	2.63	4.94	3.15	6.16	2.76	16.1	2.37	20.8	3.18	13.7	10	44.7	2.32	3.91	1.78	7.47	1.68
Cn1cc(C=C2C(=O)Nc3cccnc32)c2ccccc21	7.28	0.87	3.71	0.71	1.83	2.19	5.11	3.55	9.52	4.73	7.16	1.67	6.49	4.43	23.5	3.06	15.5	1.53	15.3	1.17
COc1ccc(COc2ccc(Cc3cnc(N)nc3N)cc2OC)cc1	9.42	0.28	8.82	2.95	3.22	6.15	7.43	2.6	0.09	4.54	2.06	2.83	1.47	0.82	-1.43	10.8	0.82	3.14	0.25	1.26
COc1cc2ncn(-c3cc(O[C@@H](C)c4ccccc4Cl)c(C(N)=O)s3)c2cc1OC	8.9	-1.19	3.6	5.43	5	9.03	10.9	4.26	9.07	4.06	8.06	2.88	7.69	4.41	9.71	1.25	2.74	-0.9	7.84	1.49
Cc1ccc(NC(=O)c2ccnc(N3CCCC3)c2)cc1-c1ccc(C(=O)NCC2CC2)cc1	5.74	-1.99	-0.35	0.7	1.5	19.9	30.2	5.49	8.31	6.19	0.65	4.16	5.97	4.85	7.99	1.78	6.57	-0.01	1.11	0.13
O=C(Nc1n[nH]c2nc(-c3ccco3)c(Br)cc12)C1CC1	4.49	-0.15	1.73	1.86	1.26	2.91	3.6	2.45	2.7	4.8	-5.02	1.46	2.43	2.96	7.3	3.3	13.9	1.26	1.34	-0.08
CCn1c(-c2nonc2N)nc2cnc(Oc3cccc(NC(=O)c4ccc(OCCN5CCOCC5)cc4)c3)cc21	-1.31	0.99	2.71	1.4	0.54	3.45	3.54	3.31	13.3	0.46	8.24	1.29	4.43	10.4	50.5	3.45	13.3	3.73	21	1.17
Nc1nc(-c2ccc3c(c2)C(=Cc2cc(Br)c(O)c(Br)c2)C(=O)N3)cs1	-4.53	-3.76	-0.78	-1.56	-1.55	-1.77	-1.51	0.42	1.58	-0.72	-2.49	0.78	1.73	0.07	5.36	-1.04	7.91	0.49	10.6	0
CCn1c(-c2nonc2N)nc2cncc(C(=O)N3CCNCC3)c21	8.15	0.84	1.96	2.84	5.04	6.65	10.7	2.63	3.48	5.76	7.99	2.3	1.48	6.1	9.51	2.42	2.99	1.78	0.78	2.18
COc1cc(C=NNc2ncnc3c2cnn3-c2ccccc2)ccc1O	-5.67	1.34	-4.27	-1.87	-2.21	-3.81	-2.84	2.3	8.38	3.21	18.2	1.61	11.3	6.74	43.8	12.1	49.9	13.7	52	-0.32
Cc1cc(O)cc(C)c1/C=C/c1cncc(-c2nn[nH]n2)c1	3.95	-1.23	-3.21	2.39	1.49	6.11	4.25	4.55	5.09	5.87	5.96	2.37	3.69	4.83	8.68	20.6	65.3	22.6	63.8	0.37
CC1=C(C(=O)Nc2ccc3[nH]ncc3c2)C(c2ccc(F)cc2)NC(=O)N1 (stereo not given)	1.59	1.36	-0.03	1.48	1.87	1.46	1.05	2.81	9.5	0.23	8.67	0.77	4.62	2.13	6.05	2.34	46.2	3.85	65.3	-0.93
